Screening results: PubChem BioAssay, National Center for Advancing Translational Sciences (NCATS)
D2 ag-1: Beta-Arrestin HTS for Positive Allosteric Modulators of the Human D2 Dopamine Receptor: Agonists | DiscoveRx PathHunter D2 beta-arrestin, luminescence, 90 min; 100% = 57 uM dopamine signal | 0.084% of 360,000 active | activation, % (no concentration beside the values) | D(2) dopamine receptor (Homo sapiens), P14416; in the data active = activation above about 40%; inconclusive = between about 15% and that limit
Target sequence (P14416 whole entry, looked up): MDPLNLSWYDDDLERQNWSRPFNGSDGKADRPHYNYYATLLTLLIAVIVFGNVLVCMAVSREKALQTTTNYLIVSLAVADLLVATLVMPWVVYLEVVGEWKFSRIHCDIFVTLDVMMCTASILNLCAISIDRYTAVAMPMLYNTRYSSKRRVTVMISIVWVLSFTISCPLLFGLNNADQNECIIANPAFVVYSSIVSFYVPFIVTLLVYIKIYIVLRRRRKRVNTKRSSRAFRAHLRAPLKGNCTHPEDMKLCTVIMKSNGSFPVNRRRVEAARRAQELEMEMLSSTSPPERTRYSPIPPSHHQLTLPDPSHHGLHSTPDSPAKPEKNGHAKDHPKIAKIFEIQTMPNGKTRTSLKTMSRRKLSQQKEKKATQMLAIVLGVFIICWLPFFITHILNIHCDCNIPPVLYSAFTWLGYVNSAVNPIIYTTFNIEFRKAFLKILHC
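Agonist mode: compounds alone added to overnight-plated D2 PathHunter cells for 90 min at 37 C, with 57 uM final dopamine (EC100) defining full response. Beta-arrestin recruitment detected by chemiluminescent reagent, read after 1 h at ambient temperature.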
D2 antagonist: HTS Assay for Allosteric Antagonists of the Human D2 Dopamine Receptor: Primary Screen for Antagonists; D(2) dopamine receptor (Homo sapiens), P14416; HEK293 TREx D2 cells, calcium flux, dopamine EC80; inhibition, % at 10 µM; 2% of 340,000 active; in the data active = inhibition above about 30%; inactive = below that, where a call was filed; also: 0% is about no effect
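Calcium flux kinetic readout in an inducible HEK293 TREx D2 line plated overnight at 30 C. After 180 s compound exposure, an EC80 dopamine challenge follows with another 180 s kinetic read to detect antagonism.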
D2 PAM-1: HTS Assay for Positive Allosteric Modulators of the Human D2 Dopamine Receptor: Primary Screen for Potentiators; D(2) dopamine receptor (Homo sapiens), P14416; HEK293 T-REx D2, calcium flux, EC20 dopamine potentiation; potentiation, % at 10 µM; 0.34% of 340,000 active;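 active = potentiation over 3 SD above the plate norm, cut at about 30% in these data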; also: 0% is about no effect
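Tetracycline-induced Hek293 Trex D2 cells, force-coupled to calcium, loaded with no-wash calcium dye. Compound added with 180 s kinetic read for agonism, then EC20 dopamine and a further 180 s read for potentiation.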
D2 PAM-2: Beta-Arrestin HTS for Positive Allosteric Modulators of the Human D2 Dopamine Receptor: Potentiators; potentiation, % (no concentration beside the values); DiscoveRx D2 beta-arrestin cells, luminescence, 90 min; 100% = 57 uM dopamine signal; 0.23% of 360,000 active; in the data active = potentiation above about 50%; inconclusive = mostly about 30% to 49%
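D2 cells co-treated with compound plus 50 nM dopamine (EC20) for 90 min at 37 deg C to detect potentiation. Beta-arrestin recruitment was read as enzyme-fragment luminescence after 1 h at ambient temperature. Full response was set by 57 uM dopamine.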
D2 ag-2: HTS Assay for Allosteric Agonists of the Human D2 Dopamine Receptor: Primary Screen for Agonists. HEK293 T-REx D2 cells, calcium flux agonist mode. activation, % at 2 µM. 0.53% of 340,000 active;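 active = activation over 3 SD above normal in the single-dose calcium agonist read, cut at about 30% in these data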; also: 0% is about no effect
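Calcium-flux readout, 1 cycle/sec over 180 s following compound pin transfer, in inducible HEK293 Trex D2 cells (force-coupled); dopamine controls included. Positive calcium responses during this window marked compounds as potential agonists.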
Active calls of the source: *; ? = inconclusive; / = no result given. A selection: hits, their analogues and other compounds. The true share with any hit is near 2.4%.

SMILES | D2 ag-1 | D2 antagonist | D2 PAM-1 | D2 PAM-2 | D2 ag-2
CCCCOc1ccc(CN2CCCCC2)cc1 | -3 | 52* | -10 | -17 | 0
COc1ccc(N(C(=O)CNC(=O)c2ccco2)C(C(=O)NC2CCCC2)c2ccncc2)cc1 (configuration not stated) | 0 | 51* | 5 | -3 | -1
O=C(OCc1c(Cl)cccc1Cl)c1ccccn1 | -2 | 35* | 5 | -16 | 0
CC(=O)NC(C)(c1ccccc1)c1nc(-c2cccc(C#N)c2)cs1 (configuration not stated) | -5 | / | / | -5 | /
CCCn1c2ccccc2c2nnc(SCC(=O)OC)nc21 | -3 | -24 | 14 | -2 | 0
COc1ccccc1CNC(=O)c1cnc2sc(N3CCOCC3)nn2c1=O | / | / | 4 | / | 0
O=C(Nc1ccccc1N1CCN(C(=O)c2ccccc2)CC1)c1cc2ccccc2o1 | 3 | 63* | -20 | -6 | -1
O=C(CN1CCN(c2ccc(O)cc2)CC1)Nc1ccc(S(=O)(=O)N2CCCC2)cc1 | 49* | / | / | 28 | /
S=C(NCc1ccc(Cl)cc1)NC1CCN(Cc2ccccc2)CC1 | 7 | 71* | -27 | -20 | 2
O=C(NCC1CCCO1)/C(=C/c1ccccc1)NC(=O)c1ccccc1 (configuration not stated) | -4 | -14 | 1 | -8 | 0
CCOC(=O)CC1C(=O)NCCN1c1nc2c(C)cccn2c(=O)c1/C=C1\SC(=S)N(CC(C)C)C1=O (configuration not stated) | / | 19 | -2 | / | 33*
CC(=O)Nc1cccc(C(=O)/C=C/c2ccc(/C=C/C(=O)c3cccc(NC(C)=O)c3)cc2)c1 | / | 0 | -4 | / | 1
Cc1cc(C)c(NC(=O)C2CCCN(S(=O)(=O)c3c(C)noc3C)C2)c(C)c1 (configuration not stated) | / | / | 30 | / | -1
COCCCNC(=O)CCCn1c(=O)c2cccn2c2ccccc21 | / | / | 5 | / | -1
Cc1nn(-c2ccccc2)c(Cl)c1C(=O)NCc1cccs1 | -1 | 44* | -6 | -3 | -1
N#Cc1ccccc1NS(=O)(=O)c1ccc(N2CCCCS2(=O)=O)cc1 | / | / | -2 | / | /
Cc1cc(C(=O)NCc2ccccc2)c2c(C)nn(-c3cccc(Cl)c3C)c2n1 | / | / | 8 | / | 0
COc1ccc2nc(SC)c(C#N)cc2c1 | 0 | 55* | -5 | 5 | -1
CC1(C)CC(NC(=O)c2cc([N+](=O)[O-])cc([N+](=O)[O-])c2)CC(C)(C)N1 | 4 | 0 | -15 | -1 | 0
Cc1nc(C)n(CC(C)C(=O)N2CCN(S(=O)(=O)c3ccccc3)CC2)n1 (configuration not stated) | -2 | 32* | -15 | -1 | -1
COc1ccc(N2CCN(C(=O)CCNS(=O)(=O)c3ccc(C)cc3)CC2)cc1 | -7 | 12 | 7 | 0 | -1
CC1CCc2c(sc3nnn(Cc4ccccc4)c(=O)c23)C1 (configuration not stated) | / | / | 10 | / | 0
Cn1cccc1C(=O)OCC(=O)N1CC(=O)Nc2ccccc21 | -4 | 34* | 2 | -22 | 2
CCC1(c2ccc(Cl)cc2)NC(=O)N(CC(=O)NCc2ccc(F)cc2)C1=O (configuration not stated) | 2 | -15 | 3 | -5 | 0
COCCNC(=O)CSc1nc(-c2cc(OC)c(OC)c(OC)c2)[nH]c1-c1ccc(Cl)cc1 | / | / | -24 | / | 0
SMILES | D2 ag-1 | D2 antagonist | D2 PAM-1 | D2 PAM-2 | D2 ag-2
Cc1ccc(NC(=O)CN2CCC(NC(=O)c3cccc(F)c3)CC2)cc1C | 0 | 6 | -3 | -37 | 0
O=C(COC(=O)c1cccnc1Cl)NCCc1ccc(F)cc1 | 5 | / | / | -17 | /
CCOC(=O)c1c(C)[nH]c(C)c1S(=O)(=O)NCC1CCN(Cc2ccc(C)cc2)CC1 | -2 | 87* | -24 | -32 | 0
CC1Cc2ccccc2N1Cc1cc(=O)c(OCC(=O)NCCc2ccccc2)co1 (configuration not stated) | -3 | 17 | -7 | -15 | -1
Nc1ccc(C(=O)N/N=C2\CCCc3c2[nH]c2ccccc32)cc1 | -4 | / | / | 4 | /
O=C(NC1CCN(Cc2ccccc2)CC1)c1cccc(OC(F)F)c1 | -3 | 81* | -22 | -24 | 0
Cc1ccc(S(=O)(=O)N/N=C\c2cccnc2)cc1 | 4 | 35* | -1 | -14 | 0
COCCn1c(-c2ccccc2)nc(=S)c2c1CC(C)(C)OC2 | -2 | 11 | 37* | 29 | 1
Cc1cccc(C)c1NC(=S)N(C)CCc1ccccn1 | -7 | -22 | 0 | -11 | 0
O=C(Cn1ccc(=O)[nH]c1=O)c1ccc([N+](=O)[O-])o1 | 47* | / | / | 6 | /
N#CC1=C(SCC(=O)NC23CC4CC(CC(C4)C2)C3)NC(=O)C(C#N)C12CCCCC2 (configuration not stated) | 2 | -39 | 94* | 8 | 1
O=C(N/N=C/c1cc(Br)c(Br)o1)c1cc2ccccc2o1 | 6 | 33* | -24 | -37 | 0
CC(=O)NNC(=S)NCCc1ccccc1 | -7 | 49* | -2 | 0 | 1
COc1ccc([N+](=O)[O-])cc1NC(=O)CCCOc1ccccc1 | -3 | 2 | -35 | -19 | 0
CCOC(=O)C1CCCN(S(=O)(=O)CCNC(=O)c2ccc3c(c2)OCO3)C1 (configuration not stated) | 2 | -10 | 12 | -5 | -1
Cc1ccc(NC(=O)CS(=O)CC(=O)NC2CCN(Cc3ccccc3)CC2)c(C)c1 (configuration not stated) | -2 | 9 | -2 | -21 | -1
CCCCC[n+]1ccn(C2=C([O-])c3ccccc3C(=O)/C2=N\S(=O)(=O)c2ccc(Cl)cc2)c1 | 2 | 4 | 1 | 9 | -2
CC1CN(C(=O)CCC(=O)NCCCN2CCN(Cc3ccccc3)CC2)c2cc(Cl)ccc2O1 (configuration not stated) | -12 | 37* | -32 | -34 | 1
COc1ccccc1NC(=O)NCC(=O)Nc1ccc(F)c(F)c1 | -2 | / | / | -12 | /
Cc1ccc(NC(=O)CCNCc2ccco2)cc1S(=O)(=O)N(C)C | 2 | 34* | -10 | -21 | -6
